# According to paper PMC4336329 (PLoS ONE, 2015):
# The whole screen tested about 310,000 compounds, of which about 14,000 (4.5%) showed an effect of 50% or more. Effects have a minus sign here. The sample as a whole holds a higher share of strong results than the screen did.
# Target: human ether-à-go-go-related gene (hERG) potassium channel (human, UniProt Q12809)
# Assay: primary screen, population patch clamp on CHO cells stably expressing hERG; higher = less effect of the substance
# 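Also: peak tail current of the secondary pulse compared with the same well before compound.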
# Chain of human ether-à-go-go-related gene (hERG) potassium channel (Q12809 whole entry, looked up): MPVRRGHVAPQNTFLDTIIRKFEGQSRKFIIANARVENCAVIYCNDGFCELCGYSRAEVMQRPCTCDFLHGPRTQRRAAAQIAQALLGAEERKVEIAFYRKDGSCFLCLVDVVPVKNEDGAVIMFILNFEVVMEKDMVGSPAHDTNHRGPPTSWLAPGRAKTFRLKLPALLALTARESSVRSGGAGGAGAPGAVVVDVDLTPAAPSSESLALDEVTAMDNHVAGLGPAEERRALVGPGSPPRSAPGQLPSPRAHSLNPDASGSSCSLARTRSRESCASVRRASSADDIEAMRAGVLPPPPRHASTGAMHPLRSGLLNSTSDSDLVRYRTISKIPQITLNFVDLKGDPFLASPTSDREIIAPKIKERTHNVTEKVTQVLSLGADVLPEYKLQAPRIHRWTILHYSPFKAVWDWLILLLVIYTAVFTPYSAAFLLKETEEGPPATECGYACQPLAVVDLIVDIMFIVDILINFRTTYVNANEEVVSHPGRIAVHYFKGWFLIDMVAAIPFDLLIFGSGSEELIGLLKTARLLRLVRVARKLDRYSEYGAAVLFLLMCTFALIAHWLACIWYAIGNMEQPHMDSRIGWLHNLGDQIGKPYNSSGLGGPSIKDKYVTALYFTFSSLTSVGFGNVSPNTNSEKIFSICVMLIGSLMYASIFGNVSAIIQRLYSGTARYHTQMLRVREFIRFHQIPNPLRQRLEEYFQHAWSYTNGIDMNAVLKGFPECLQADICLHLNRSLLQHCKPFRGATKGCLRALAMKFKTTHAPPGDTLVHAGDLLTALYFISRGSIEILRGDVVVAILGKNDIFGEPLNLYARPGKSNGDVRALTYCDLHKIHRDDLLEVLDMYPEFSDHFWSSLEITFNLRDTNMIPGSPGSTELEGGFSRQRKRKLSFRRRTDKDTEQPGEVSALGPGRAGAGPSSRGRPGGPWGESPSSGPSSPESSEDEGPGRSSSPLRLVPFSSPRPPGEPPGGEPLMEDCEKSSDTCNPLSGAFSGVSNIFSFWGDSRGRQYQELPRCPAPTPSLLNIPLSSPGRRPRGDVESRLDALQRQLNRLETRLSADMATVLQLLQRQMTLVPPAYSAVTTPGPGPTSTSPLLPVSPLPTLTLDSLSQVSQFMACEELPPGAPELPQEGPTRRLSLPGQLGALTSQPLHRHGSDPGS
row,SMILES,"hERG current change (%, negative = inhibition) at 10uM"
1,COc1ccc(S(=O)(=O)Cc2ccc(C(=O)NCc3ccccc3)o2)cc1,-14.3%
2,O=c1[nH]c2ccc(NS(=O)(=O)c3ccc(Cl)cc3)cc2[nH]1,15.8%
3,O=C(Nc1ccccc1F)NC1CCN(Cc2nnnn2Cc2ccc(F)cc2)CC1,-69.2%
4,CN(C)S(=O)(=O)c1cccc(NC(=S)NC2CCCCC2)c1,6.69%
5,COc1cccc(NC(=O)C2CCN(Cc3cnn(-c4ccccc4)c3-n3cccc3)CC2)c1,-45.5%
6,Cc1sc2ncnc(NCc3ccco3)c2c1C,-16.3%
7,O=C(O)CC1S/C(=N\N=C/c2ccccc2O)N(c2ccc(O)cc2)C1=O (stereo not drawn),9.18%
8,COc1cc2nc(N(CCCN(C)C)C(=O)c3ccc(S(=O)(=O)N(C)C4CCCCC4)cc3)sc2cc1OC.Cl,-51.6%
9,Cc1ccccc1NC(=O)c1ccccc1O,9.03%
10,CC(=O)c1cc(C(c2csc(C(C)=O)c2)c2csc(C(C)=O)c2)cs1,-72.6%
11,COc1ccc(-c2nc3cc(C)ccn3c2NCC2CCCO2)cc1OC.Cl (stereo not drawn),-71.2%
12,CC(=O)c1cnc2c(-c3ccc(Cl)cc3)cnn2c1C,-1.45%
13,CCOc1ccc(S(=O)(=O)N2CCCCC2)cc1NS(=O)(=O)c1cccs1,4.67%
14,N=c1c(S(=O)(=O)c2ccc(Br)cc2)cc2c(=O)n3ccccc3nc2n1Cc1ccccc1,27%
15,Cc1ccc(C(=O)Nc2cccc(C(F)(F)F)c2)cc1NC(=O)c1cnnc2ccccc12,-5.9%
16,O=C(c1ccccc1)N1CN2CN(C(=O)c3ccccc3)CC([N+](=O)[O-])(C2)C1,21.8%
17,NC(=O)c1cc(S(=O)(=O)N2CCCC2)ccc1OCCOc1ccccc1,2.15%
18,OCCCNc1nc(-c2ccc(Cl)cc2)nc2ccccc12,-63.1%
19,CCOc1cccc(CN2CCCC(CCC(=O)NCc3ccccc3F)C2)c1O (stereo not drawn),-65%

row,SMILES,"hERG current change (%, negative = inhibition) at 10uM"
1,C/C(=N\Nc1ccc([N+](=O)[O-])cc1)c1ccc(O)cc1,-1.55%
2,Cc1nc2cc(C)c(C)cc2s1,15.7%
3,O=C(NCC(c1ccco1)N1CCc2ccccc21)c1ccccc1F (stereo not drawn),-19.8%
4,COc1ccc(C(=O)Oc2cccc(/C=N/NC(N)=S)c2)cc1,11.7%
5,COC(=O)c1ccc(N2CCN(C)CC2)c(NC(=O)c2ccc(-c3ccc(Cl)cc3)o2)c1,7.11%
6,CCCC(=O)NC(C)c1nc2ccccc2n1C(C)C (stereo not drawn),8.05%
7,CC1=C(C(=O)OC(C)C)C(c2ccccc2)NC(=S)N1C (stereo not drawn),2.43%
8,Cc1ccc(NC(=O)CCC(=O)N/N=C/c2coc3ccccc3c2=O)cc1,0.733%
9,CN(CCNC(=O)c1cn(C)c2ccc(S(=O)(=O)N(C)C)cc2c1=O)CCc1ccccc1,-27.1%
10,CC(=O)N/C(=N/c1nc(C)cc(C)n1)Nc1ccc(NC(C)=O)cc1,9.5%
11,COC(=O)c1sccc1Oc1ccc(F)cc1[N+](=O)[O-],1.74%
12,Cn1c(CCNC(=O)c2ccccc2F)nnc1SCC(=O)Nc1ccccc1F,3.44%
13,CC(Cc1cccs1)NC(=O)Nc1ccc(F)cc1 (stereo not drawn),18.2%
14,O=C(CSc1nc2ncc(Br)cc2[nH]1)c1ccc([N+](=O)[O-])cc1,-66.9%
15,CCOc1ccc2nc(N3CCCC(C(=O)NC4CCCC4)C3)sc2c1 (stereo not drawn),-0.903%
16,CCc1ccc(-c2cc3c(=O)n(CC(=O)NCCN4CCCCC4C)nc(C)n3n2)cc1 (stereo not drawn),-57.5%
17,CCn1c(SC)nnc1-c1nn(-c2ccccc2)ccc1=O,11.3%
18,N#C/C(Cn1c[n+](NC(=O)Nc2ccccc2)cn1)=N/O.[Cl-],16.2%
19,COC(=O)CSc1ccc2nnc(CCNS(=O)(=O)c3ccccc3)n2n1,24.3%

row,SMILES,"hERG current change (%, negative = inhibition) at 10uM"
1,CN1C[C@@H]2C(c3ccc(C(F)(F)F)cc3)C3(c4ccccc4)CC2(C3)[C@H]1c1ccccc1 (stereo partly drawn),-1.14%
2,Cc1ccc(C(=O)c2c3ccccc3[n+]([O-])n2CCC(N)=O)cc1,-5.98%
3,CCOc1cc(C2NC(=O)NC2=O)ccc1O (stereo not drawn),17.4%
4,Cc1noc(C)c1COc1cccc(C(=O)N(C)Cc2nc3ccccc3c(=O)[nH]2)c1,-23.5%
5,Br.O=C(CN1CCCCC1CO)c1ccc(OC(F)F)cc1 (stereo not drawn),-68.2%
6,COc1ccccc1N1CCN(C(=O)/C=C/c2ccc3c(c2)OCO3)CC1,-10.5%
7,O=C(Cn1c2c(c(=O)n3ncnc13)CCC2)N/N=C/c1cccs1,0.665%
8,COc1ccc(OCC(=O)N2CCN(c3cccc(C(F)(F)F)c3)CC2)cc1,-42.6%
9,COC(=O)c1cccc(C(=O)N2CCC(CO)(Cc3ccccc3Cl)CC2)c1,-23.1%
10,COc1ccc(OC)c(NC(=O)Nc2nnc(N3CCC(C)CC3)s2)c1,5.07%
11,CN1CCN(Cc2c(O)ccc3occ(C(=O)c4ccccc4)c23)CC1,-39.3%
12,NNc1nc2cc3c(cc2s1)OCCO3,14.1%
13,Cc1ccc(/C=C/C(=O)N2CCCC(C(N)=O)C2)o1 (stereo not drawn),-8.59%
14,CNCCCc1[nH]nc(N)c1C#N,4.22%
15,Cc1c(C)n(Cc2ccc(F)cc2)c2ccc(C(=O)NCCN3CCOCC3)cc12,-19.2%
16,CCCCOc1nc2ccccc2c(=O)n1-c1ccccc1,-11.6%
17,CCCC(=O)Nc1ccc2c(c1)nc(CN1CCCC1)n2C,11.7%
18,COc1c(C)cccc1C(=O)NCc1ccc2c(c1)OCO2,-2.64%
19,O=C1CC(N2CCN(c3ccccc3)CC2)C(=O)N1c1cccc(Br)c1 (stereo not drawn),-1.92%
